Compound activity from PubChem BioAssay.
CR mimetic SO: caloric restriction mimetics inhibiting age-related superoxide in yeast | 0.18% of 330,000 active | AID 2690 | superoxide response (% of plate mean), % at 10 µM | S. cerevisiae aged cells, superoxide DHE fluorescence; hits give low values;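 active = superoxide response under a set limit, about three screen SD below normal, cut at about 65% in these data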;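 note: yeast aged for seven days with compound at 30 °C before DHE staining; 100% = average MFI of all compound-treated wells on the plate with controls excluded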
FAS TE block: FAS thioesterase (human) inhibition | 0.67% of 360,000 active | P49327 | inhibition, % at 15 µM | recombinant FAS-TE, OMFH fluorogenic substrate, fluorescence endpoint;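 active = compounds whose normalised, plate-corrected inhibition of enzyme fluorescence in the single-dose primary screen is 50% or more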;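 note: 0% = DMSO with enzyme and 100% = substrate without enzyme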
Target sequence (P49327 whole entry, looked up): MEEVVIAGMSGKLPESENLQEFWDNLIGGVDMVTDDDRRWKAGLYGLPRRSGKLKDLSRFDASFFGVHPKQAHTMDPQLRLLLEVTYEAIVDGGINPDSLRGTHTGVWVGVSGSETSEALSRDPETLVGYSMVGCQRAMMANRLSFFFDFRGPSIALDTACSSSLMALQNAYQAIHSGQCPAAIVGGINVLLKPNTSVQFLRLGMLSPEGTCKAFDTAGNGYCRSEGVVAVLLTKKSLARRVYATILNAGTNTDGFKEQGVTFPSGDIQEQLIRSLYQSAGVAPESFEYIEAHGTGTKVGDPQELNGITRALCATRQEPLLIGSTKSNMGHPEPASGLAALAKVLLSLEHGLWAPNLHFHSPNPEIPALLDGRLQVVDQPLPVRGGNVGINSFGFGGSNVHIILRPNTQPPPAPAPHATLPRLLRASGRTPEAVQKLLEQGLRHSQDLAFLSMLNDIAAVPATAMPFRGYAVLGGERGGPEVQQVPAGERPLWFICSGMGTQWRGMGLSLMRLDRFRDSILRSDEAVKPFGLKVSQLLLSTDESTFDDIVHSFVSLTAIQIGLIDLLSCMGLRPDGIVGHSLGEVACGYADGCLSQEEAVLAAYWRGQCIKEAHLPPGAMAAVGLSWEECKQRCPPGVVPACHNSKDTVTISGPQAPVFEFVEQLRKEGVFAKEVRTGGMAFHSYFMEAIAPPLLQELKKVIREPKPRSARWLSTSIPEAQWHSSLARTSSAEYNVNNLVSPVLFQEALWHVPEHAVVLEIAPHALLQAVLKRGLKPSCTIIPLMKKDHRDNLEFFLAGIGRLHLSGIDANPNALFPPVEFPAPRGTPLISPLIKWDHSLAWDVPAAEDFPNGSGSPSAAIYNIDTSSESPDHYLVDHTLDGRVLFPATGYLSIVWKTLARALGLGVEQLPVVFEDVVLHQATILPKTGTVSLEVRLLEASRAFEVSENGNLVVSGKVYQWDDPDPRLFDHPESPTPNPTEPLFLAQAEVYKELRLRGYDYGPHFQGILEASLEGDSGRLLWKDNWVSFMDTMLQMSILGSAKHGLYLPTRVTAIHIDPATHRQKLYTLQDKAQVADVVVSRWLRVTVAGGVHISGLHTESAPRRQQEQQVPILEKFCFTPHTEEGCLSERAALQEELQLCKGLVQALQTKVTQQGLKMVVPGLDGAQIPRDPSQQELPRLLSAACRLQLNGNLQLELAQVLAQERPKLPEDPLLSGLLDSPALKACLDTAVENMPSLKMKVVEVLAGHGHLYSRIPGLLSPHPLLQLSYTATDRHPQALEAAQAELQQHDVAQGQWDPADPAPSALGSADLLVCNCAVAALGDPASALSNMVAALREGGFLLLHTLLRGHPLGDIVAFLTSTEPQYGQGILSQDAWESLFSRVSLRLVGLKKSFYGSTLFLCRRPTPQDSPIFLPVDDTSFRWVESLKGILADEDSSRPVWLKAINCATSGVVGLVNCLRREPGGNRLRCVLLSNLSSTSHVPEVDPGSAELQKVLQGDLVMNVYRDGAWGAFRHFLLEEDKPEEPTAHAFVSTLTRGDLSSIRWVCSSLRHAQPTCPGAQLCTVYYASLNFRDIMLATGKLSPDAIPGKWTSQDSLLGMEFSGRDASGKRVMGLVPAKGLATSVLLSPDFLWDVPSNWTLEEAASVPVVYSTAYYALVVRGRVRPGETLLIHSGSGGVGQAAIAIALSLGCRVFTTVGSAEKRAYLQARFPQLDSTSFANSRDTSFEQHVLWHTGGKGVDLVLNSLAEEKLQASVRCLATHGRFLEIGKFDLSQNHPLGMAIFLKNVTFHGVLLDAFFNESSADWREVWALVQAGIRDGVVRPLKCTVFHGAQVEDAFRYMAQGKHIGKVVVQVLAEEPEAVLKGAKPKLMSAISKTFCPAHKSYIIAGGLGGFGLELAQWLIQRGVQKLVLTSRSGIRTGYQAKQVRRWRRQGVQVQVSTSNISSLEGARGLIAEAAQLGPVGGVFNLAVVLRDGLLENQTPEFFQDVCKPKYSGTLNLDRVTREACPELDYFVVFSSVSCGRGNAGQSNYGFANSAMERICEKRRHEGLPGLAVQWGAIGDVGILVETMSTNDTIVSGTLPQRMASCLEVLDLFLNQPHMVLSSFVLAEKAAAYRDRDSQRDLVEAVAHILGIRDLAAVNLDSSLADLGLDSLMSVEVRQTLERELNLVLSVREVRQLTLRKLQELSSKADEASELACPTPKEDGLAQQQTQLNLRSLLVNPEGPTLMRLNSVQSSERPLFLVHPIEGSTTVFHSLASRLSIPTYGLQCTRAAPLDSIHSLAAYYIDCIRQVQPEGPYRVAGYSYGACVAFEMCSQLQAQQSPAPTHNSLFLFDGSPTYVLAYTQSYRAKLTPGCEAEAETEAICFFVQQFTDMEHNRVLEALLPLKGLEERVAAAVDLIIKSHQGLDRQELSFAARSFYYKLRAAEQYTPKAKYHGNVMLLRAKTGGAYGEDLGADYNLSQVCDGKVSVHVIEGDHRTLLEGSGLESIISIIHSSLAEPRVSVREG
SUMO Mot1 rescue: SUMOylation pathway inhibition by Mot1-301 growth rescue; S. cerevisiae Mot1-301 growth rescue, ATP luminescence, 38.5C; percent above DMSO median, 100 means doubled; growth rescue, % at 18.8 µM; 1% of 320,000 active; AID 2716;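 active = every valid replicate shows activation above 250% relative to neutral control wells; inactive = the rest, any valid replicate at or below 250%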;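 note: OY570 slx delta 5 strain wells were the positive control but not used for scaling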
H9c2 protect: myocardial damage modulation in H9c2 cells; 0.63% of 360,000 active; protection from H2O2 cell death, % at 20 µM; H9c2 cardiomyocytes, H2O2 injury protection, ATPLite, 2 h; AID 588492;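 active = compounds giving at least 50% protection of heart cells from peroxide-induced death in the single-dose screen, raw or plate-pattern-corrected value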;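 note: 0% = DMSO wells with peroxide and 100% = DMSO wells without peroxide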
aDG glyco act: increases alpha dystroglycan glycosylation. Pro5-aDG cells, alpha-DG glycosylation AlphaScreen (IIH6); 0% Pro5, 100% B10-LARGE cell signal. 0.22% of 360,000 active. activation, % at 10 µM;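 active = activation of at least 8% versus controls, or a plate z-score of at least 8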;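 note: Pro5 are CHO cells carrying HIG-tagged alpha-DG that lacks glycosylation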
MPTP inh: inhibitors of mitochondrial permeability transition pore; isolated mouse mitochondria, Ca2+ swelling absorbance, 30 min; 1.4% of 360,000 active; inhibition, % at 10 µM;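 active = inhibition of 50% or more, scaled per plate between neutral and stimulator controls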;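 note: 0% = DMSO wells given calcium and 100% = 1 mM EGTA wells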
MPTP counter: mitochondrial membrane potential, counter-screen | shares compounds with MPTP inh | isolated mitochondria, Rhodamine 123 fluorescence | inhibition, % at 10 µM | 78% of 5,000 active; in the data active = inhibition above about 22%;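 note: 0% = DMSO vehicle and 100% = positive control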
MPTP abs DR: dose response confirmation of mitochondrial permeability transition pore inhibitors | shares compounds with MPTP inh | 58% of 780 active | IC50, µM | AID 651561 | isolated mitochondria swelling, absorbance; in the data active = IC50 below about 20 µM
MPTP cs DR: counter-screen for mitochondrial permeability transition pore inhibitors, dose response. isolated mitochondria counterscreen, fluorescence read-out. 49% of 780 active. IC50, µM. shares compounds with MPTP inh. AID 651564; in the data active = IC50 below about 80 µM
Active calls of the source: *; i = inactive; x = no result shown; + = active, no number. Shown are actives, neighbours in structure and some others; about 3.8% of the full set was active somewhere.

SMILES	CR mimetic SO	FAS TE block	SUMO Mot1 rescue	H9c2 protect	aDG glyco act	MPTP inh	MPTP counter	others
Cc1nc(OCc2ccccc2)c2ccccc2n1	88	-9	1	51*	0	72*	15	MPTP abs DR=12*;MPTP cs DR=27*
COc1ccc(NS(=O)(=O)c2ccc(C(=O)N3CCCCCC3)cc2)cc1	104	0	-8	-10	0	54*	57*
CCOC(=O)CN1C(=O)N[C@@H](CCc2ccccc2)[C@H](C(C)=O)[C@H]1C	87	-12	317	-2	0	0	x
Cc1nn(C)c(C)c1NC(=O)Nc1cccc(C(F)(F)F)c1	95	-4	280	-2	0	72*	54*
S=C(NCc1ccc(Cl)cc1Cl)NC1CCCCC1	111	20	645*	-23	0	106*	85*
CCc1ccccc1NC(=O)Nc1cccc(F)c1	98	3	5	-7	1	76*	81*
O=[N+]([O-])c1cc2c(c3cccnc13)COCO2	x	-4	x	16	0	-2	x
Cc1occc1-c1nnc(SCC(=O)NCc2ccco2)n1CC(C)C	104	-9	-13	-4	0	63*	6	MPTP abs DR=i;MPTP cs DR=>80
COP(=O)(OC)OC(C(=O)c1ccccc1)c1ccccc1 (stereo not given)	x	x	x	x	0	-2	x
COc1ccc(-c2nnc3sc(-c4ccccn4)nn23)cc1	122	x	418	x	x	x	x
Cc1ccc(C(NC(=O)C2CCCCC2)c2c(O)ccc3ccccc23)cc1 (stereo not given)	93	10	0	-17	0	99*	80*
O=C(Nc1cccc(C(F)(F)F)c1)c1ccc2sc([C@H]3C[C@H](O)[C@@H](CO)O3)nc2c1	x	-4	x	4	0	0	x
COc1ccc2[nH]c3c(c2c1)CCN1C(=O)C(CC(=O)NCc2ccc(OC)c(OC)c2)C[C@H](C(=O)N2CCOCC2)[C@@]31CCC1CCCC1 (stereo not given in full)	82	43	x	4	0	1	x
CN1CCN(c2ccc(S(=O)(=O)N3CCCCC3)cc2NC(=O)c2ccc3ccccc3c2)CC1	101	36	-3	34	0	67*	-15	MPTP abs DR=14*;MPTP cs DR=>80
Cn1c(=O)c2c(ncn2CC(=O)N2CCCc3ccccc32)n(C)c1=O	104	-2	17	0	0	-2	x
COc1ccc(NCc2nc3ccccc3n2CCOc2ccc(C)cc2)cc1	100	27	192	-7	0	70*	37*
CCCN(CC(=O)Nc1cc(Cl)ccc1Cl)C(=O)CN1C(=O)C2CCCCC2C1=O (stereo not given)	109	1	-10	2	0	1	x
O=C(CSc1ccc(Cl)cc1)Nc1cccc(-c2nnc(-c3ccco3)o2)c1	129	2	10	-7	0	70*	59*
Cc1oc(-c2ccccc2Cl)nc1CS(=O)CC(=O)NCCCN1CC(C)CC(C)C1 (stereo not given)	102	-5	115	0	0	0	x
CC(C)c1cc(C(=O)Nc2cc(Br)ccc2O)no1	81	-8	206	-16	0	58*	62*
Cc1cccc(C)c1NC(=S)Nc1ccc(Cl)c(Cl)c1	99	7	253	-6	0	98*	97*
CCN(CC(=O)Nc1cccc(OC)c1)c1ncnc2sc(C)c(C)c12	98	15	17	-13	3	72*	68*
CCOC(=O)c1nc(C)nc(Sc2n[nH]c(-c3cc(C(F)(F)F)cc(C(F)(F)F)c3)n2)c1C	102	11	-9	-31	0	65*	72*
C=CCc1cccc(/C=N/NC(=O)C(C)Nc2cccc(C)c2)c1O (stereo not given)	97	27	-11	35	0	73*	61*
COc1ccc(OCc2nnc(NC(=O)Nc3ccc(F)cc3)s2)cc1	111	2	-16	-10	0	74*	82*
SMILES	CR mimetic SO	FAS TE block	SUMO Mot1 rescue	H9c2 protect	aDG glyco act	MPTP inh	MPTP counter	others
COc1ccc(NC(=O)c2cccc3c(-c4cccnc4)coc23)cc1	x	-1	x	5	0	0	x
COc1ccc(-c2cc(C(=O)N(C)CC(=O)Nc3ccccc3C(F)(F)F)c3ccccc3n2)cc1OC	x	6	x	40	-1	1	x
COc1ccc(CCNC(=O)c2cc3ccc(Cl)cc3nc2N)cc1	x	-4	x	x	2	26	x
COc1ccc(CN2CCC(C(=O)c3ccc(F)cc3)CC2)cc1	90	-5	31	-1	0	0	x
Cc1ccc(-c2nnc(NCc3ccccc3)c3ccccc23)cc1	100	14	4	-11	0	65*	85*
COCCN1C(=O)CCC1(C)C(=O)Nc1c(C)cccc1C (stereo not given)	x	-2	x	3	0	0	x
COc1ccccc1C(=O)NCCC(=O)NCC(c1ccc(F)cc1)N1CCOCC1 (stereo not given)	90	-6	-10	1	0	-1	x
Cc1nc2cc(Oc3nc(NCCN(C)C)nc4ccsc34)ccc2s1	x	-6	x	-4	1	0	x
O=C(Nc1ccc(F)cc1)C1C2CCC3C(CCC21)C3(Cl)Cl (stereo not given)	112	1	-5	-7	0	62*	74*
Cc1cccc(N(C(=O)Nc2ccccc2)C2=NCC(C)S2)c1 (stereo not given)	96	0	-5	0	0	0	x
CC(=O)Nc1nc(N)n(-c2ccccc2)n1	105	-3	0	6	0	-1	x
CN(C)c1ccc(/C=C/c2ccc3ccccc3[n+]2C)cc1	97	-24	-1	-15	4	109*	68*
FC(F)(F)c1cccc(NC(=S)NNC(=S)Nc2ccc(Cl)cc2)c1	86	x	203	x	x	x	x
O=C1c2cccc3cccc(c23)C(=O)N1CC1CCN(CC(O)COc2ccc3ccccc3c2)CC1 (stereo not given)	104	-19	-39	-17	2	89*	99*
CCOc1cc(CNCCO)cc(Br)c1OCc1ccccc1Cl	110	-11	18	-42	1	82*	20*
Cc1nn(C)c2ncc(C(=O)c3cc(F)ccc3O)cc12	100	1	9	-7	0	0	x
CC1OC2(OC1C)C(=O)Nc1ccccc12 (stereo not given)	86	-5	11	2	0	+	-3	MPTP abs DR=>100;MPTP cs DR=>80
CCN(CC)S(=O)(=O)c1ccc(NC(=O)Nc2cccc(C(F)(F)F)c2)cc1	101	30	-13	-16	-1	84*	74*
Cn1c(-c2ccc(Br)o2)nc2cc(Br)ccc21	91	2	40	-22	1	64*	-8	MPTP abs DR=i;MPTP cs DR=>80
